Source: PubChem BioAssay (several laboratories)
Mcl1 Bid PPI = Mcl-1/Bid interaction inhibition; Q07820; TR-FRET Mcl-1/Bid-Dy647 peptide binding, 1536-well; inhibition, % at 21.7 µM; 0.97% of 220,000 active;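 active means compounds that cut the binding signal by more than half at the single screening dose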;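 further: His-tagged Mcl-1 with europium anti-His antibody binding Bid BH3 peptide; 0% = Mcl-1 plus peptide wells and 100% = peptide-only wells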
Target sequence (Q07820 whole entry, looked up): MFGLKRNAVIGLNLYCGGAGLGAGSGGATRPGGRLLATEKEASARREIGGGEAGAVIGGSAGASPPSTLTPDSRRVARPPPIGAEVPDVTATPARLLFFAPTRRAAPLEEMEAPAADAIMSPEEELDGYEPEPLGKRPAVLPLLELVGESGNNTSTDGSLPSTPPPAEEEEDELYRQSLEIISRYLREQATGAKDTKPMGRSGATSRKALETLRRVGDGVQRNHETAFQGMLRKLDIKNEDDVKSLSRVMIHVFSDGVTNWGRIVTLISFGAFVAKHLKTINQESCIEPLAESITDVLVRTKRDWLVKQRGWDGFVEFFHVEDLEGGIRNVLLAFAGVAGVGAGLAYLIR
Mcl-1 Bim block = human Bim-Mcl-1 interaction inhibition; Q07820; Bead-based flow cytometry, Bim peptide-Mcl-1 binding; inhibition, % at 10 µM; 0.1% of 190,000 active; AID 1009; in the data active means inhibition above about 40%;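 further: 0% = no compound tracer wells and 100% = peptide blocker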
MCL1-BIM inh = inhibitors of human MCL1 binding to BIM-BH3 peptide. inhibition, % at 10.9 µM. GST-MCL1 / FITC-Bim-BH3 fluorescence polarization. 0.68% of 320,000 active;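 active means inhibition above the mean inhibition of all tested compounds plus 3 SD, set per campaign, cut at about 40% in these data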;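 further: 0% = DMSO wells and 100% = unlabeled Bim-BH3 peptide control; higher means more loss of mP so more displacement of Bim peptide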
Mcl1-Noxa inh = Mcl-1/Noxa interaction inhibition. TR-FRET Mcl-1/Noxa peptide binding, 2 h. inhibition, % at 21.7 µM. 1.5% of 220,000 active. AID 1022;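 active means compounds that cut the protein-peptide binding signal by more than 50% relative to plate controls in a single-dose test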;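 further: His-tagged Mcl-1 with rhodamine Noxa BH3 peptide and terbium anti-His antibody; 0% = Mcl-1 plus Noxa peptide wells and 100% = peptide-only wells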
Starred values were filed as active, the others as inactive; . = no result given. Rows were chosen to be rich in hits. Some 2% of all compounds tested hit in one or more screens of this group.

SMILES	Mcl1 Bid PPI	Mcl-1 Bim block	MCL1-BIM inh	Mcl1-Noxa inh
CCCC1=C(C(=O)OCC)C(c2ccc(O)cc2)n2ncnc2N1 (stereo unspecified)	-46.4	0.0	9.7	67.3*
O=C(c1ccccc1)N1CCN(C(=O)c2nn3c(C(F)(F)F)cc(-c4ccccc4)nc3c2Br)CC1	.	.	9.3	.
COCCN(CC(=O)NC1CCCCC1)C(=O)/C=C/C(=O)c1ccc(OC)cc1O	32.8	-8.0	.	65.8*
CC1CCN(c2ccccc2NC(=O)c2ccc(Br)o2)CC1	.	.	-0.2	.
OCCN(CCO)c1ncnc2c1sc1nc(N3CCOCC3)c3c(c12)CCCC3	15.0	-2.0	4.2	18.6
O=c1nc(/C=C/c2cccn2-c2ccc([N+](=O)[O-])cc2)cc(C(F)(F)F)[nH]1	-62.7	0.0	-46.9	56.7*
COC(=O)C1=C(O)/C(=C\c2ccc(CNC(=O)C(=O)Nc3ccc(C)c(C)c3)o2)N=C1C	34.0	7.0	28.2	55.1*
O=C1CCCC2=C1C(c1ccc(Br)cc1)c1c([nH]c(=S)[nH]c1=O)N2 (stereo unspecified)	-6.9	-4.0	5.7	52.9*
CCCCCCn1cnc2c(c1=O)c1nc3ccccc3nc1n2/N=C/c1ccco1	57.7*	-1.0	.	38.9
O=C(Nc1ccc2[nH]c3c(c2c1)CCCC3)c1ccco1	-16.5	0.0	39.9*	11.2
CC1CCN(C(=O)Cn2nnc(-c3ccc(N)cc3)n2)CC1	.	.	9.7	.
C#Cc1ccc([C@@H]2C=C(C(=O)N3CCN(Cc4ccc5c(c4)OCO5)CC3)O[C@H](OCCCCO)C2)cc1	83.8*	0.0	1.9	-0.6
O=[N+]([O-])c1ccccc1/C=N/n1c(-c2cccnc2)n[nH]c1=S	-37.5	-9.0	-17.4	46.5
O=C(CN(c1cccc(C(F)(F)F)c1)S(=O)(=O)c1ccc(Cl)c([N+](=O)[O-])c1)NCc1ccc(F)cc1	-18.8	-3.0	-6.8	7.6
COCCn1c(=N)c(C(=O)NCc2ccco2)cc2c(=O)n3cc(C)ccc3nc21	-29.1	1.0	68.7*	9.2
Fc1ccccc1NC(=S)N1CCN(Cc2ccc3c(c2)OCO3)CC1	92.3*	0.0	14.1	4.4
Cc1ccc(C)n1-c1cccc(N)c1	-76.5	3.0	45.3*	21.6
O=C(NCc1ccc(F)cc1)C1CCCN1C(=O)NCc1ccccc1 (stereo unspecified)	1.9	1.0	-0.1	51.5*
Cc1nc2ccccc2n1Cc1ccccc1	.	.	-2.9	.
CCCCn1c(N)c(N(CCOC)C(=O)COC(=O)CSc2cc(C)c3ccccc3n2)c(=O)[nH]c1=O	.	.	-3.7	.
COc1ccc2nc(SCC(=O)N(C)CC(=O)Nc3ccc(F)cc3)[nH]c2c1	.	.	-6.3	.
CCOC(=O)Cn1cnc2c(cnn2-c2ccccc2)c1=O	.	.	8.1	.
CCCC1C2CN(C(C)C)CC=C2C(C#N)=C(N)C1(C#N)C#N (stereo unspecified)	-23.4	-1.0	180.2*	12.1
Cc1c(NC(=O)C(C)OC(=O)/C=C/c2ccc3c(c2)OCO3)c(=O)n(-c2ccccc2)n1C (stereo unspecified)	-30.4	-4.0	-4.9	13.0
O=C(Nc1ccc(Cl)cc1)C1C2C=CC3(O2)C1C(=O)N(CCCN1CCCCC1)C3C(=O)NC1CCCCC1 (stereo unspecified)	.	.	-0.3	.
SMILES	Mcl1 Bid PPI	Mcl-1 Bim block	MCL1-BIM inh	Mcl1-Noxa inh
O=C(COC(=O)CCS(=O)(=O)c1ccc(Cl)cc1)Nc1ncc(Cl)cc1Cl	93.2*	1.0	-3.1	12.1
COc1ccc(C(=O)C[n+]2ccc(-c3nnc4n3CCCCC4)cc2)cc1	-46.2	.	13.5	75.6*
Cc1cccc(C)c1NC(=O)CN(C)C(=O)c1ccc2nc[nH]c2c1	.	.	10.6	.
Cc1cc(C=C2C(=O)c3ccccc3C2=O)c(C)n1-c1cccc(C(=O)O)c1	-44.0	2.0	3.4	30.8
COCCn1c(SCC(=O)NC(=O)NC2CCCC2)nc2ccccc2c1=O	.	.	2.6	.
O=C1N=C(N2CCN(c3ccccc3)CC2)S/C1=C/c1cccs1	-67.1	-4.0	17.9	-1.8
Cc1cccc(OCC(=O)Nc2ccccc2C(=O)N2CCOCC2)c1	-30.1	-3.0	3.7	59.3*
CN(C(=O)CC1C(=O)NCCN1Cc1ccc(F)c(F)c1)C1CCOCC1 (stereo unspecified)	-6.2	-4.0	12.2	5.5
Cc1ccc(C)n1-c1cccc(C(=O)Nc2ccccc2)c1	-37.7	.	-11.2	15.5
COc1ccc(C2=CC(c3ccc(Cl)cc3)n3cnnc3N2)cc1OC (stereo unspecified)	-102.9	-6.0	62.4*	14.7
O=C(Nc1nc2n(n1)C(c1ccccc1)C=C(c1ccccc1)N2)c1ccco1 (stereo unspecified)	-48.9	-5.0	40.0*	12.2
Cc1cc(O)c(-c2cc(C(=O)Nc3sc4c(c3C(=O)NCc3ccco3)CCC4)[nH]n2)cc1C	-47.2	.	1.1	70.5*
COc1ccccc1CCNC(=O)c1nccnc1C(=O)O	.	.	-5.4	.
CC(=O)N1CCc2c(sc(NC(=O)C3CCN(S(=O)(=O)c4cccs4)CC3)c2C(N)=O)C1	.	.	2.5	.
Cc1nc2ccccc2n1CSc1ccccc1	-5.6	42.0*	3.6	7.6
Nc1ccc(-c2ccc(N)c([N+](=O)[O-])c2)cc1[N+](=O)[O-]	15.3	2.0	9.6	50.8*
CCC(C)NCCOCCSc1ccc(Cl)cc1 (stereo unspecified)	52.1*	-5.0	4.9	3.8
C#CCOCCOCCOCCNc1nc(N2CCN(C(=O)[C@H]([C@@H](C)CC)n3cc([C@@H](N)CC(C)C)nn3)CC2)nc(N2CCN(C(=O)[C@H](Cc3ccc(O)cc3)n3cc([C@@H](N)CC(C)C)nn3)CC2)n1	60.2*	-2.0	7.3	21.3
CCC(=O)NC1=C(NC(C)c2ccccc2)C(=O)c2ccccc2C1=O (stereo unspecified)	4.8	0.0	-1.3	24.3
CCC1CN(C(=O)N2CCC(C(=O)NCc3ccco3)CC2)c2cc(C)ccc2O1 (stereo unspecified)	.	.	-2.9	.
CCc1nnc(NS(=O)(=O)c2ccc(NC(=S)NC(=O)/C=C/c3ccccc3)cc2)s1	-31.2	-19.0	13.1	58.4*
O=C1NN(c2ccccc2)C(=O)/C1=C/c1ccc(Sc2cccc3ccccc23)o1	-40.6	-3.0	12.9	50.6*
O=C(NCc1ccco1)C1CCCN1C(=O)NCc1ccccc1 (stereo unspecified)	-10.5	-7.0	0.4	-1.7
COc1cc(OC)cc(C(=O)N[C@H](C(=O)Nc2cc(F)ccc2C)C(C)C)c1	.	.	-6.8	.
Cc1cc(C(=O)CSc2nc(N)cc(=O)[nH]2)ccc1F	.	.	10.4	.
SMILES	Mcl1 Bid PPI	Mcl-1 Bim block	MCL1-BIM inh	Mcl1-Noxa inh
Cn1c(=O)c2c(nc(Cc3ccc(N)cc3)n2C)n(C)c1=O	97.9*	.	-3.9	12.4
CN(CC(=O)Nc1ccc(Cl)cc1)C(=O)CCc1nc2sc3c(c2c(=O)[nH]1)CCCC3	.	.	-11.7	.
O=c1[nH]c(=S)[nH]c2nc(-c3cccs3)cc(C(F)(F)F)c12	.	.	15.0	.
Cc1ccc(NC(=O)CNCCCN2CCOCC2)cc1S(=O)(=O)N1CCCCC1	51.4*	.	-4.6	21.7
Cn1c(=O)c2[nH]c(-c3ccccc3)nc2n(C)c1=O	6.1	0.0	.	1.2
COc1cc2c(cc1NC(=O)CSc1nccn1C)oc1ccccc12	-3.5	0.0	-2.7	56.6*
Brc1ccccc1OCCN1CCOCC1	.	.	-0.7	.
Cc1ccc(NC(=O)C(=O)NCCCN2CCOCC2)c(C)c1	9.0	.	-3.2	7.3
N#Cc1cc(-c2ccccc2)nn1-c1ccccc1	27.4	5.0	42.6*	97.0*
COc1ccc(N2CCC(CNC(=S)Nc3c(C)cc(C)cc3C)C2)cc1 (stereo unspecified)	-79.5	.	10.2	4.8
